# Data: PubChem BioAssay
# “And” between values parts separate entries of the source, which are not always exact repeats. Identical values can stand only once. The source made the active and inactive calls.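 How the source made its calls, unless noted: active means normalized viability below 100% at a tested concentration; inactive means the rest.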
# Assays:
# [1] = sensitizers of A549 cells to miR-34 induction, primary screen, imaging, A549 dox-inducible miR-34, nuclei and caspase counts (AID 1347080;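 active means compounds whose cell count with miR-34 switched on is under 0.7 times the count with it off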); settings: A549 miR-34 inducible, Hoechst nuclei count, 48 h
# [2] = survival rescue of mitochondrial mutant cells in low glucose, primary screen, MELAS cybrids, Rieske KO mouse fibroblasts, CellTiter-Glo (AID 1508586;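 active means mean z-score across replicates of 1.96 or higher in either the MELAS or the Rieske mutant cell line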;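 further: z relative to plate mean and SD of compound and empty wells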)
# [3] = ovarian cancer cell viability with rucaparib, profiling panel, oncology-focused library, rucaparib conditional (AID 1508598); settings: patient-derived ovarian cancer cells, CellTiter-Glo viability, 144 h, stronger effect = lower value
# [4] = LFS_MB_P medulloblastoma growth inhibition, cell-based, chromothripsis tumors, cisplatin or BGB combos (AID 1671449; in the data active means inhibition above about 80%;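 further: cells exposed for 96 hours; 0% = vehicle DMSO and 100% = killing by high DMSO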); settings: LFS_MB_P medulloblastoma cells
# [5] = HDN33 neuroblastoma growth inhibition, cell-based, chromothripsis tumors, cisplatin or BGB combos (AID 1671450; in the data active means inhibition above about 80%;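 further: cells exposed to compound for four days; 0% = vehicle DMSO and 100% = cell killing by high DMSO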); settings: HDN33 neuroblastoma cells, stronger effect = higher value
# [6] = ICB984 medulloblastoma cell growth inhibition, synergistic combos for chromothripsis tumors, cisplatin or BGB combos (AID 1671451; call rule not given here;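 further: cells exposed for 96 hours before readout; 0% = vehicle DMSO and 100% = killing by high DMSO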); settings: ICB984 medulloblastoma cells, drug combinations, stronger effect = higher value
# [7] = LFS_MB_1R medulloblastoma cell growth inhibition, synergistic combos for chromothripsis tumors, cisplatin or BGB combos (AID 1671452; in the data active means inhibition above about 80%;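 further: cells exposed for 96 hours before readout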); settings: LFS_MB_1R medulloblastoma cells, stronger effect = higher value
# [8] = HTB85 osteosarcoma cell growth inhibition, synergistic combos for chromothripsis tumors, BGB or cisplatin IC20 combos (AID 1671453; in the data active means inhibition above about 80%;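 further: cells exposed for 96 hours before readout; 0% = vehicle DMSO and 100% = high DMSO killing control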); settings: HTB85 osteosarcoma cells, drug combinations, stronger effect = higher value
# [9] = CRL2098 osteosarcoma cell growth inhibition, synergistic combos for chromothripsis tumors, BGB or cisplatin IC20 combos (AID 1671454; in the data active means inhibition above about 80%;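 further: cells exposed for 96 h before readout; 0% = vehicle DMSO and 100% = killing by high DMSO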); settings: CRL2098 osteosarcoma cells, drug combinations, stronger effect = higher value
# [10] = HD-MB03 medulloblastoma cell growth inhibition, synergistic combos for chromothripsis tumors, BGB or cisplatin IC20 combos (AID 1671455; in the data active means inhibition above about 83%;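 further: 0% = vehicle DMSO and 100% = high DMSO as cytotoxic control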); settings: HD-MB03 medulloblastoma cells, stronger effect = higher value
# [11] = UWB1.289 ovarian carcinoma cell growth inhibition, synergistic combos for chromothripsis tumors, BGB or cisplatin combos (AID 1671456; in the data active means inhibition above about 80%;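 further: cells exposed to compound for four days; 0% = vehicle DMSO and 100% = killing by high DMSO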); settings: UWB1.289 ovarian carcinoma cells, stronger effect = higher value
# [12] = LFS_MB_2R medulloblastoma cell growth inhibition, synergistic combos for chromothripsis tumors, cisplatin combos (AID 1671457; in the data active means inhibition above about 80%;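 further: cells exposed to compound for four days before readout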); settings: LFS_MB_2R medulloblastoma cells, stronger effect = higher value
# [13] = MDA-MB-436 breast carcinoma cell growth inhibition, synergistic combos for chromothripsis tumors, BGB or cisplatin combos (AID 1671458; call rule not given here;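 further: cells exposed for 96 hours; 0% = vehicle DMSO and 100% = killing by high DMSO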); settings: MDA-MB-436 breast carcinoma growth inhibition, drug combinations, stronger effect = higher value
# [14] = UWB1.289_BRCA1 ovarian cancer growth, cell-based, BGB or cisplatin combinations (AID 1671459; in the data active means inhibition above about 80%); settings: UWB1.289 BRCA1 ovarian carcinoma, drug combinations, stronger effect = higher value
# [15] = growth inhibition of BT084 medulloblastoma cells, cell-based, ICGC_MB145, cisplatin and BGB IC40 combos (AID 1671461; in the data active means inhibition above about 80%;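 further: cells exposed to drugs for 96 hours; 0% = vehicle DMSO and 100% = high DMSO full killing control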); settings: drug combinations, stronger effect = higher value
# [16] = growth inhibition of RCMB18 medulloblastoma cells, cell-based, cisplatin and BGB IC40 combos (AID 1671462; in the data active means inhibition above about 80%;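 further: cells exposed to compound for four days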); settings: stronger effect = higher value
# [17] = growth inhibition of CRL1545 osteosarcoma cells, cell-based, cisplatin and BGB IC20 combos (AID 1671464; in the data active means inhibition above about 80%;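 further: cells exposed to compound for 96 hours before readout; 0% = vehicle DMSO and 100% = high DMSO killing control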); settings: stronger effect = higher value
# [18] = measured here: combination with BGB IC40, at 0.05 µM
# [19] = measured here: with BGB IC20 combination, at 0.5 µM
# [20] = measured here: with cisplatin IC20 combination, at 0.5 µM
# [21] = measured here: combination with cisplatin, at 0.5 µM
# [22] = measured here: combination with cisplatin, at 5 µM
smiles,measurement,setting,value
CCOC(=O)NCCCC(=O)NCCc1ccccc1,fold change,"[1]; stronger effect = lower value, cell number ratio, induced over uninduced",0.978 (inactive)
same,fold change,[1]; measured here: relative caspase fold change +Dox/-Dox,0.408
same,cell count,"[1]; measured here: total cells with miR-34 induction, stronger effect = lower value",8950
same,cell count,[1]; measured here: total cells without miR-34 induction,9150
same,z-score,"[2]; MELAS cybrid survival, CellTiter-Glo 48 h, stronger effect = higher value",-0.307 (inactive)
same,z-score,"[2]; Rieske KO mouse fibroblast survival, CellTiter-Glo 72 h",0.919
same,viability,"[3]; at 0.000305 µM, OCI-C5x cells, with rucaparib 10 µM, 100% = cells with rucaparib alone",123% (inactive)
same,viability,"[3]; at 0.000305 µM, OCI-C5x cells, without rucaparib",98.5% (active)
same,viability,"[3]; at 0.000305 µM, OCI-P5x cells, with rucaparib 20 µM, 100% = cells with rucaparib alone",93.8% (active)
same,viability,"[3]; at 0.000305 µM, OCI-P5x cells, without rucaparib",94.2% (active)
same,viability,"[3]; at 0.00122 µM, OCI-C5x cells, with rucaparib 10 µM, 100% = cells with rucaparib alone",108% (inactive)
same,viability,"[3]; at 0.00122 µM, OCI-C5x cells, without rucaparib",102% (inactive)
same,viability,"[3]; at 0.00122 µM, OCI-P5x cells, with rucaparib 20 µM, 100% = cells with rucaparib alone",95.3% (active)
same,viability,"[3]; at 0.00122 µM, OCI-P5x cells, without rucaparib",93.4% (active)
same,viability,"[3]; at 0.00488 µM, OCI-C5x cells, with rucaparib 10 µM, 100% = cells with rucaparib alone",111% (inactive)
same,viability,"[3]; at 0.00488 µM, OCI-C5x cells, without rucaparib",110% (inactive)
same,viability,"[3]; at 0.00488 µM, OCI-P5x cells, with rucaparib 20 µM, 100% = cells with rucaparib alone",92.7% (active)
same,viability,"[3]; at 0.00488 µM, OCI-P5x cells, without rucaparib",96.6% (active)
same,viability,"[3]; at 0.0195 µM, OCI-C5x cells, with rucaparib 10 µM, 100% = cells with rucaparib alone",116% (inactive)
same,viability,"[3]; at 0.0195 µM, OCI-C5x cells, without rucaparib",115% (inactive)
same,viability,"[3]; at 0.0195 µM, OCI-P5x cells, with rucaparib 20 µM, 100% = cells with rucaparib alone",93.3% (active)
same,viability,"[3]; at 0.0195 µM, OCI-P5x cells, without rucaparib",94.2% (active)
same,viability,"[3]; at 0.0781 µM, OCI-C5x cells, with rucaparib 10 µM, 100% = cells with rucaparib alone",110% (inactive)
same,viability,"[3]; at 0.0781 µM, OCI-C5x cells, without rucaparib",108% (inactive)
same,viability,"[3]; at 0.0781 µM, OCI-P5x cells, with rucaparib 20 µM, 100% = cells with rucaparib alone",94.7% (active)
same,viability,"[3]; at 0.0781 µM, OCI-P5x cells, without rucaparib",99.6% (active)
same,viability,"[3]; at 0.313 µM, OCI-C5x cells, with rucaparib 10 µM, 100% = cells with rucaparib alone",117% (inactive)
same,viability,"[3]; at 0.313 µM, OCI-C5x cells, without rucaparib",106% (inactive)
same,viability,"[3]; at 0.313 µM, OCI-P5x cells, with rucaparib 20 µM, 100% = cells with rucaparib alone",88.9% (active)
same,viability,"[3]; at 0.313 µM, OCI-P5x cells, without rucaparib",104% (inactive)
same,viability,"[3]; at 1.25 µM, OCI-C5x cells, with rucaparib 10 µM, 100% = cells with rucaparib alone",118% (inactive)
same,viability,"[3]; at 1.25 µM, OCI-C5x cells, without rucaparib",111% (inactive)
same,viability,"[3]; at 1.25 µM, OCI-P5x cells, with rucaparib 20 µM, 100% = cells with rucaparib alone",89.5% (active)
same,viability,"[3]; at 1.25 µM, OCI-P5x cells, without rucaparib",99.1% (active)
same,viability,"[3]; at 5 µM, OCI-C5x cells, with rucaparib 10 µM, 100% = cells with rucaparib alone",116% (inactive)
same,viability,"[3]; at 5 µM, OCI-C5x cells, without rucaparib",109% (inactive)
same,viability,"[3]; at 5 µM, OCI-P5x cells, with rucaparib 20 µM, 100% = cells with rucaparib alone",83.3% (active)
same,viability,"[3]; at 5 µM, OCI-P5x cells, without rucaparib",89.3% (active)
same,inhibition,"[4]; at 0.5 µM, stronger effect = higher value",-22.5% (inactive) and -16.6% (inactive)
same,inhibition,"[4]; measured here: combination with BGB IC20, at 0.005 µM",-34.5% and -4.15%
same,inhibition,"[4]; measured here: combination with BGB IC40, at 0.005 µM",74.6% and -15.4%
same,inhibition,[4]; [18],-17.3% and -8.02%
same,inhibition,"[4]; measured here: combination with cisplatin, at 0.5 µM, stronger effect = higher value",-12.8% and -32.3%
same,inhibition,"[4]; measured here: combination with cisplatin, at 5 µM, stronger effect = higher value",-34.9% and -31.3%
same,inhibition,"[5]; BGB combo, at 5 µM",-65.3% and -26.9%
same,inhibition,[5]; at 0.5 µM,-38.5% (inactive) and -17.7% (inactive)
same,inhibition,"[5]; cisplatin combo, at 5 µM",-63.5% and -31.2%
same,inhibition,[5]; [19],-39.2% and -23.4%
same,inhibition,[5]; [20],-28% and -17.7%
same,inhibition,"[5]; single agent, at 5 µM",-54.8% and -22.1%
same,inhibition,"[6]; BGB IC20 combo, at 0.005 µM",-37.9% and -8.12%
same,inhibition,"[6]; BGB IC40 combo, at 0.005 µM",-29.1% and -31.3%
same,inhibition,"[6]; BGB IC40 combo, at 0.05 µM",-30% and -50.9%
same,inhibition,[6]; at 0.5 µM,-27.9% (inactive) and -27.3% (inactive)
same,inhibition,"[6]; cisplatin combo, at 0.05 µM",-36.7% and -56.9%
same,inhibition,"[6]; cisplatin combo, at 0.5 µM",-28.4% and -31.6%
same,inhibition,"[6]; cisplatin combo, at 5 µM",-21.8% and -22.7%
same,inhibition,"[6]; measured here: 5 uM single agent, at 5 µM",-34% and -5.68%
same,inhibition,[7]; at 0.5 µM,-35.7% (inactive) and -30.1% (inactive)
same,inhibition,[7]; [18],-32.7% and -26.4%
same,inhibition,[7]; [21],-69.3% and -37.1%
same,inhibition,[7]; [22],-41.3% and -32.8%
same,inhibition,[8]; at 0.5 µM,-20.7% (inactive) and -9.16% (inactive)
same,inhibition,"[8]; measured here: with BGB IC20, at 0.5 µM",-7.26% and 6.66%
same,inhibition,"[8]; measured here: with BGB IC20, at 5 µM",-10.7% and -19.1%
same,inhibition,"[8]; measured here: with cisplatin IC20, at 0.5 µM",-27.1% and -24.2%
same,inhibition,"[8]; measured here: with cisplatin IC20, at 5 µM",18% and -25.8%
same,inhibition,"[8]; single agent, at 5 µM",-17.5% and -2.77%
same,inhibition,[9]; at 0.5 µM,-89.4% (inactive) and -48.9% (inactive)
same,inhibition,"[9]; measured here: combination with BGB at IC20, at 0.5 µM",-73.5% and 13.5%
same,inhibition,"[9]; measured here: combination with cisplatin at IC20, at 0.5 µM",-117% and -69.6%
same,inhibition,[10]; at 0.5 µM,-22.5% (inactive) and -0.04% (inactive)
same,inhibition,"[10]; measured here: combo with BGB at IC20, at 0.5 µM",-19.9% and -14.2%
same,inhibition,"[10]; measured here: combo with cisplatin at IC20, at 0.5 µM",-31.5% and 17.9%
same,inhibition,[11]; at 0.5 µM,-19.7% (inactive) and -14.9% (inactive)
same,inhibition,"[11]; measured here: inhibition with BGB combination, at 0.05 µM",-30.7% and -21.8%
same,inhibition,"[11]; measured here: inhibition with cisplatin combination, at 0.05 µM",-28.1% and -20.9%
same,inhibition,[12]; at 0.5 µM,-12.3% (inactive) and -24.7% (inactive)
same,inhibition,[12]; [21],-9.92% and -32%
same,inhibition,[12]; [22],-15.4% and -22.8%
same,inhibition,[13]; at 0.5 µM,-30.7% (inactive) and -10.1% (inactive)
same,inhibition,"[13]; measured here: BGB combination, at 0.5 µM",-24.7% and -2.6%
same,inhibition,"[13]; measured here: BGB combination, at 5 µM",-6.13% and -14.1%
same,inhibition,"[13]; measured here: cisplatin combination, at 0.5 µM",-47% and -19.2%
same,inhibition,"[13]; measured here: cisplatin combination, at 5 µM",-39.2% and -16.3%
same,inhibition,"[14]; BGB combination, concentration series, at 5 µM",-32.5% and 1.48%
same,inhibition,[14]; at 0.5 µM,-24.6% (inactive) and -10.6% (inactive)
same,inhibition,"[14]; cisplatin combination, concentration series, at 5 µM",-5.77% and 15.9%
same,inhibition,[15]; at 0.5 µM,-9.48% (inactive) and -15.9% (inactive)
same,inhibition,"[15]; cisplatin combination, at 0.5 µM",-0.569% and -16.9%
same,inhibition,"[15]; cisplatin combination, at 5 µM",-138% and -1.29%
same,inhibition,"[15]; measured here: BGB IC40 combination 0.05 uM, at 0.05 µM",-26.7% and -17.1%
same,inhibition,"[15]; single agent, at 5 µM",-8.38% and 9.97%
same,inhibition,[16]; at 0.5 µM,-8.55% (inactive) and -27.8% (inactive)
same,inhibition,"[16]; cisplatin combo, at 5 µM",7.25% and -23.2%
same,inhibition,"[16]; measured here: BGB IC40 combination, at 0.05 µM",-14% and -29.5%
same,inhibition,[16]; [21],4.17% and -12.7%
same,inhibition,"[16]; single agent, at 5 µM",-2.65% and -61.4%
same,inhibition,[17]; at 0.5 µM,-24.2% (inactive) and -17.6% (inactive)
same,inhibition,[17]; [19],-40% and -29.3%
same,inhibition,[17]; [20],-18.2% and -11.8%
same,inhibition,"[17]; single agent, at 0.05 µM",-24.2% and 17.5%
same,inhibition,"[17]; single agent, at 5 µM",9.21% and -20.7%
